Source: PubChem BioAssay
D2 PAM-1 = positively modulates the human D2 dopamine receptor allosterically | HEK293 T-REx D2, calcium flux, EC20 dopamine potentiation | potentiation, % at 10 µM | 340,000 tested, 0.34% active;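 active = potentiation over 3 SD above the plate norm, cut at about 30% in these data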; note: 0% is about no effect
Target sequence (P14416 whole entry, looked up): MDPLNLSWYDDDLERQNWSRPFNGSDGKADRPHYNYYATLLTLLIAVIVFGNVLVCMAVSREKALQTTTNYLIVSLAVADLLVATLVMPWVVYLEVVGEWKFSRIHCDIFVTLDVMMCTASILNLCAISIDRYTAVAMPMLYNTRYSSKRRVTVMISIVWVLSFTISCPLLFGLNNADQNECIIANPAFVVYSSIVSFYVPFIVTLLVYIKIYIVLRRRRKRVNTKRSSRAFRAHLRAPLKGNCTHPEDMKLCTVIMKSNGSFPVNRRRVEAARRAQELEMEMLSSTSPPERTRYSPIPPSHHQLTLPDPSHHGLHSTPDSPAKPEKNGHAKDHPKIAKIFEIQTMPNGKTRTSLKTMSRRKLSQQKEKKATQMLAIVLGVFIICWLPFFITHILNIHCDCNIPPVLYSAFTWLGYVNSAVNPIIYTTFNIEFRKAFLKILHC
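Tetracycline-induced Hek293 Trex D2 cells, force-coupled to calcium, loaded with no-wash calcium dye. Compound added with 180 s kinetic read for agonism, then EC20 dopamine and a further 180 s read for potentiation.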
D2 ag-1 = human D2 receptor agonism in beta-arrestin assay; P14416; DiscoveRx PathHunter D2 beta-arrestin, luminescence, 90 min; 100% = 57 uM dopamine signal; activation, % (test concentration not listed); 360,000 tested, 0.084% active; AID 624465; in the data active = activation above about 40%; inconclusive = between about 15% and that limit
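Agonist mode: compounds alone added to overnight-plated D2 PathHunter cells for 90 min at 37 C, with 57 uM final dopamine (EC100) defining full response. Beta-arrestin recruitment detected by chemiluminescent reagent, read after 1 h at ambient temperature.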
D2 ag-2 = D2 dopamine receptor (human) agonism | P14416 | activation, % at 2 µM | HEK293 T-REx D2 cells, calcium flux agonist mode | 340,000 tested, 0.53% active;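 active = activation over 3 SD above normal in the single-dose calcium agonist read, cut at about 30% in these data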; note: 0% is about no effect
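Tetracycline-induced HEK293 T-REx cells with force-coupled D2 receptor, plated overnight at 30 C, loaded with no-wash calcium dye. After a 10 s baseline, compound was pin-added and calcium flux read kinetically for 180 s; calcium rises flagged agonists.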
D2 antag = D2 dopamine receptor (human) antagonism. P14416. HEK293 TREx D2 cells, calcium flux, dopamine EC80. inhibition, % at 10 µM. 340,000 tested, 2% active. AID 485344; in the data active = inhibition above about 30%; inactive = below that, where a call was filed; note: 0% is about no effect
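Antagonism is scored as inhibition of an EC80 dopamine-evoked calcium signal in a force-coupled, tetracycline-inducible HEK293 T-REx D2 line, with compound present 180 s before agonist.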
D2 PAM-2 = human D2 receptor positive allosteric modulation; P14416; DiscoveRx D2 beta-arrestin cells, luminescence, 90 min; 100% = 57 uM dopamine signal; potentiation, % (no concentration beside the values); 360,000 tested, 0.23% active; in the data active = potentiation above about 50%; inconclusive = mostly about 30% to 49%
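PathHunter D2 cells, attached overnight at 37 deg C, received compound in DMSO plus dopamine at EC20 (50 nM final) for 90 min at 37 deg C. Beta-arrestin recruitment was read as luminescence after 1 h with detection reagent at ambient temperature.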
Starred values were filed as active, the others as inactive; ? = inconclusive; . = no result given; ! = repeats disagree. Only some compounds are listed: those with a hit (about 2.4% of all), similar ones and a draw of the others.

SMILES	D2 PAM-1	D2 ag-1	D2 ag-2	D2 antag	D2 PAM-2
Cc1cccc(S(=O)(=O)NCCc2cn3ccccc3n2)c1	-4.8	4.0	-2.5	32.0*	-5.7
CC(=O)c1ccc2c(c1)C1C=CCC1C(c1ccc(S(=O)(=O)N3CCOCC3)cc1)N2 (stereo not drawn)	13.5	9.8	0.8	2.8	61.2*
COc1ccc(N2Cc3cccc(C(=O)Nc4cccc(F)c4)c3C2=O)cc1	-3.1	.	-0.3	.	.
O=C(c1ccco1)N1CCN(C(=O)c2cc3cc([N+](=O)[O-])ccc3oc2=O)CC1	6.3	0.5	1.4	-13.0	-3.0
CC1CC1c1ccc(/C=C(\C#N)C(=O)Nc2ccccc2Cl)o1 (stereo not drawn)	.	1.7	.	.	-8.2
CCN(CC)CCCNC(=S)N1CCN(c2nc(-c3ccccc3)cs2)CC1	-9.2	0.4	0.0	32.6*	-14.4
Cc1cc(C)c2[nH]c(=O)c(C(c3nnnn3CC3CCCO3)N3CCC(C)CC3)cc2c1 (stereo not drawn)	0.9	-1.9	-0.1	37.3*	-25.6
Cc1ccc(CN2CC(C(=O)O)CC2=O)cc1 (stereo not drawn)	30.0*	-0.6	1.2	13.9	-6.3
CCOc1ccc(NC(=O)CCC(=O)NNC(=O)COc2ccccc2C)cc1	-3.6	-5.2	-1.0	36.3*	0.4
COc1ccc(N2CCN(C(=O)CSc3nnnn3C3CC3)CC2)cc1	-14.7	-0.7	1.0	31.8*	-2.0
CN(C)[C@@H]1CCC[C@H]1OC(=O)C(c1ccccc1)c1ccccc1	-24.7	-1.9	-0.1	46.9*	-34.2
O=S(=O)(c1ccccc1)N1N=C(c2cccs2)CC1c1ccc(Br)cc1 (stereo not drawn)	34.6*	-1.3	0.1	13.1	-14.0
O=C(NCc1ccccc1CN1CCCC1)c1cccc(S(=O)(=O)N2CCOCC2)c1	-14.3	-3.0	0.3	49.4*	-35.1
CCOc1ncccc1C(=O)NCCN1C(=O)S/C(=C/c2cccs2)C1=O	.	-2.7	.	.	0.4
CCC(O)(CCN1CCCCC1)c1ccccc1 (stereo not drawn)	-2.2	-2.6	-0.1	-3.6	-14.0
Cc1ccccc1C(=O)OCCN(C)Cc1ccccc1	-20.5	-5.3	-1.9	31.5*	-15.8
O=C(CCS(=O)(=O)c1cccc2nsnc12)Nc1ccc(F)cc1	-1.3	.	.	.	.
O=C1/C(=C/c2ccncc2)SC(=S)N1Nc1ccccc1	0.6	-3.7	1.1	-1.8	-9.2
Cc1ccc(-c2nnn(CC(=O)N(c3ccccc3)C(C(=O)NC3CCCC3)c3ccco3)n2)o1 (stereo not drawn)	16.5	0.4	0.5	32.8*	-5.5
Cc1cccc(NC(=O)N2CCC3(CC2)Oc2ccccc2C(=O)N3Cc2ccccc2F)c1C	-5.9	.	.	.	.
Cc1cccc(-c2nc(CSc3nc4c(c(=O)[nH]3)CCC4)c(C)o2)c1	7.5	8.3	0.2	43.4*	7.7
CCCc1cc(=O)oc2c3c(ccc12)OCN(Cc1ccccc1OC)C3	-1.6	.	6.3	.	.
CCOC(=O)c1ccc(NC(=O)CSc2ccc3ccccc3n2)cc1	4.1	.	0.0	.	.
O=C(c1ccc(=O)[nH]c1)N1CCN(S(=O)(=O)c2ccc(Cl)cc2)CC1	3.6	1.7	0.5	5.3	-0.6
COCCCNC(=O)c1c[nH]c2ccc(S(=O)(=O)N3CCc4ccccc43)cc2c1=O	37.9*	7.4	-0.3	-8.0	7.2
SMILES	D2 PAM-1	D2 ag-1	D2 ag-2	D2 antag	D2 PAM-2
CC(O)C(O)C(O)C(O)C1NCCS1 (stereo not drawn)	-5.4	-1.8	-0.2	78.9*	-9.6
O=C(/C=C/c1ccc2c(c1)OCO2)NCCSCc1c(Cl)cccc1Cl	6.6	0.7	-2.0	33.8*	1.2
CCCCOc1ccc(CNC(=O)c2ccc(NC(=O)N3CCCCc4ccccc43)cc2)cc1	3.1	.	-0.5	.	.
C/C(CC(=O)NCCN1CCOCC1)=N\NC(=O)c1ccncc1	-6.5	-0.7	0.8	-1.1	1.9
CCOC(=O)N1CCN(Cc2nc3cc([N+](=O)[O-])ccc3n2C(C)C)CC1	5.2	.	-0.3	.	.
CCOc1ccc2nc(Cl)c(C3CC(c4ccccc4)=NN3C(=O)CCC(=O)O)cc2c1 (stereo not drawn)	6.9	.	0.1	.	.
CCC1CCCN1Cn1cnc2c([nH]c3ccc(OC)cc32)c1=O (stereo not drawn)	35.1*	1.7	-1.0	-14.8	-21.5
